Test results taken from PubChem BioAssay.
Values without a mark were called inactive. How the calls were made is not given here.

Molecular target: Pantothenate synthetase (Mycobacterium tuberculosis (strain ATCC 25618 / H37Rv)) (UniProt P9WIL5)
Assay: Recombinant Mtb pantothenate synthetase (PanC) inhibitors, coupled enzyme, confirmatory (AID 375);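 further: 0% = full reaction with vehicle and 100% = no enzyme background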
Details: coupled enzyme assay; at 10 µM, stronger effect = higher value

Sequence of Pantothenate synthetase (Mycobacterium tuberculosis (strain ATCC 25618 / H37Rv)) (P9WIL5 whole entry, looked up): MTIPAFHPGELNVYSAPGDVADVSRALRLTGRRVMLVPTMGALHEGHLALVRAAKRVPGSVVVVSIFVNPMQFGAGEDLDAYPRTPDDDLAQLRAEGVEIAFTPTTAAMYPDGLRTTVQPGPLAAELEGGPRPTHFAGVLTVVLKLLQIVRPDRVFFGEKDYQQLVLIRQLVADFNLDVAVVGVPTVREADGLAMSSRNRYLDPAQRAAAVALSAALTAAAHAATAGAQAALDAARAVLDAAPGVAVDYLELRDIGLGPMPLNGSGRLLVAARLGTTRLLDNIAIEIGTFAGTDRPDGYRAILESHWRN

| SMILES | inhibition [%] |
| --- | --- |
| CCOC(=O)NC(=O)CSc1nnc(C)s1 | 4 |
| CN(Cc1ccccc1)C(=O)c1ccc2c(c1)OCO2 | 0 |
| Cc1cc(C)n(-c2nnc(C)n2/N=C/c2ccccc2F)n1 | 9 |
| CC1=C(C(=O)NCc2ccco2)C2(CCC(C)CC2)OC1=O (configuration not stated) | 4 |
| COc1ccc(OCCN2C(=O)NC(C)(c3ccc(C)cc3)C2=O)cc1 (configuration not stated) | 1 |
| CC1CCc2nn(CC(=O)NCCN3CCCCC3C)cc2C1 (configuration not stated) | 0 |
| O=C(CN1C(=O)c2ccccc2C1=O)NCC1COc2ccccc2O1 (configuration not stated) | 0 |
| CC1C(=O)C(C)C(c2cccs2)NC1c1cccs1 (configuration not stated) | 0 |
| Cc1ccc(S(=O)(=O)N2CCN(C(=O)CN3C(=O)NC4(CCOc5ccccc54)C3=O)CC2)cc1 (configuration not stated) | 2 |
| O=C(C1CCCCC1)N1CCC(c2nc3c(nnn3Cc3ccccc3Cl)c(=O)[nH]2)CC1 | 4 |
| COc1cc(C2=NOC(C(=O)NCc3ccc(F)cc3)C2)cc(OC)c1OC (configuration not stated) | 0 |
| c1ccc(N=P(c2nc3ccccc3o2)(N2CCOCC2)N2CCOCC2)cc1 | 0 |
| O=C(C1CC1)N(Cc1ccco1)c1nc(-c2ccccc2)cs1 | 1 |
| Cc1nnc(NC(=O)CCC(=O)N2CCC(C)CC2)s1 | 0 |
| CC(=O)c1ccc(OC(=O)c2cccs2)cc1 | 0 |
| CCCCOC(=O)n1c(SCC(=O)N(CC)CC)nc2ccccc21 | 0 |
| COc1ccc(Cn2nnnc2C(c2ccccn2)N2CCN(c3cc(Cl)ccc3C)CC2)cc1 (configuration not stated) | 0 |
| CCOC(=O)c1cn(CC)c2cc(N3CCOCC3)c(F)cc2c1=O | 0 |
| O=C(O)C1CC=CCC1C(=O)Nc1cccc(F)c1 (configuration not stated) | 3 |
| Cc1cccc2sc(NC(=O)Cn3cccc3)nc12 | 0 |
| CC1(c2ccncc2)Nc2ccccc2-c2nc3ccccc3n21 (configuration not stated) | 0 |
| CCOC(=O)c1cc(-c2ccccc2)sc1N | 3 |
| Cc1nn(-c2ccc(F)cc2)c2sc(C(=O)O)cc12 | 0 |
| CC(C)(C)n1nnnc1C(c1cccs1)N1CCN(Cc2ccccc2)CC1 (configuration not stated) | 12 |

| SMILES | inhibition [%] |
| --- | --- |
| COc1ccc(NC(=O)c2oc3ccc(S(=O)(=O)N4CCC5(CC4)OCCO5)cc3c2C)cc1 | 6 |
| Cc1ccccc1N(CC(=O)NCC1CCCO1)C(=O)C1(C)CC(=O)N=C2C=CC=CN21 (configuration not stated) | 0 |
| CCOC(=O)CNC(=O)C(Cc1ccccc1)NS(=O)(=O)c1ccc2c(c1)CCC(=O)N2 (configuration not stated) | 0 |
| Cc1ccc(O)c(C(=O)c2cc(C#N)c(=O)n(CC3CCCO3)c2)c1 (configuration not stated) | 8 |
| CCOC(=O)c1oc2ccccc2c1CSc1nnnn1-c1ccc(C)cc1 | 1 |
| O=C(CN1C(=O)COCC1=O)N1CCOCC1 | 0 |
| O=C1CN(C(=O)COC(=O)c2ccccc2NC(=O)c2ccco2)c2ccccc2N1 | 0 |
| OC(CN1CCOCC1)Cn1c(-c2cccc(Cl)c2)nc2ccccc21 (configuration not stated) | 4 |
| CC(=O)NC(CCS(C)(=O)=O)C(=O)Nc1cccc(C)c1 (configuration not stated) | 3 |
| CCOc1cccc(C(=O)N2CCCCC2c2cccnc2)c1 (configuration not stated) | 0 |
| Cc1cccc(N2CCN(C(=O)Cn3ccc4ccccc4c3=O)CC2)c1C | 0 |
| CCCC(O)(CCN(C)C)c1ccc(OC)cc1 (configuration not stated) | 0 |
| CC(=O)c1ccc2c3c(cccc13)C(=O)N(c1c(C)nn(C)c1C)C2=O | 0 |
| CCOc1ccc(NC(=O)CSc2nnc(Cc3cccn3C)n2-c2ccc(OC)cc2)cc1 | 1 |
| CCN1C(=O)c2ccccc2S(=O)c2ccc(C(=O)NC3CC3)cc21 (configuration not stated) | 6 |
| CC(=O)Nc1cccc(NC(=O)c2oc3ccccc3c2C)c1 | 0 |
| CN(C)c1ccc2c(c1)OC(N)=C(C#N)C2c1cccc(F)c1 (configuration not stated) | 0 |
| COc1cccc(OC)c1C(=O)N1CCOCC1 | 12 |
| COC(=O)c1ccccc1NC(=O)C1CC(=O)N(c2ccc(F)cc2)C1 (configuration not stated) | 20 |
| COc1cccc(Nc2c(F)c(F)c(F)c(F)c2C(=O)O)c1 | 7 |
| CCOC(=O)C(CCc1nnc(N)s1)C(=O)OCC | 4 |
| CCN(CC)C(=O)CSC1=C(C#N)C(c2ccco2)C(C(=O)OCCOC)=C(C)N1 (configuration not stated) | 0 |
| Cc1ccccc1-c1nc(Cc2ccccc2)no1 | 1 |
